The values that follow come from PubChem BioAssay (NCI).

About 83,000 compounds went through this panel and 20% of them were active in at least one assay; those are over-represented in the sample as a whole.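 Activity criterion: percent growth below 10, measured after cells in 96-well plates were exposed to a single compound concentration for 48 hours.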 Unmarked numbers belong to inactive results. Active and inactive are the calls of the source.

Test systems include EKVX NSCLC; SN12C renal; UO-31 renal; TK-10 renal; ACHN renal; CAKI-1 renal; A498 renal; CCRF-CEM leukemia; SR leukemia; RPMI-8226 leukemia; OVCAR-8 ovarian; OVCAR-5 ovarian; OVCAR-4 ovarian; SK-OV-3 ovarian; IGROV1 ovarian; OVCAR-3 ovarian; HS 578T breast; NCI/ADR-RES ovarian; MOLT-4 leukemia.
Assay in all cases: NCI-60 one-dose screen, 48 h (100 = growth as untreated, 0 = no growth, -100 = all killed)
Common to all, as to settings: 10 µM unless noted

On to `N#C/C(=C\NC(=S)N=Nc1c(O)[nH]c2ccccc12)c1nc2ccccc2s1`, for which the growth with EKVX NSCLC was 99.3%; in the assay on SN12C renal it was 110%; in the assay with UO-31 renal, 79.2%; with TK-10 renal, 140%; with ACHN renal, 89.6%; in the assay with CAKI-1 renal, 96.2%. Moreover, the growth in the assay on A498 renal is 89%; in the assay on CCRF-CEM leukemia it was 93.4%; in the assay on SR leukemia, 77.3%; in the assay with RPMI-8226 leukemia, 97%; with OVCAR-8 ovarian it was 96%; in the assay with OVCAR-5 ovarian, 105%. For the same molecule, the growth with OVCAR-4 ovarian was 93.7%; in the assay on SK-OV-3 ovarian it was 92.8%; in the assay on IGROV1 ovarian, 85.4%; in the assay on OVCAR-3 ovarian, 103%; in the assay with HS 578T breast, 94.6%; with NCI/ADR-RES ovarian, 103%.

`Cc1ccc(C)c(CN(C)C)c1O`: the growth in the assay on EKVX NSCLC was 98.1%; in the assay with SN12C renal, 115%; in the assay with UO-31 renal it was 90.1%; in the assay on TK-10 renal, 105%; in the assay with ACHN renal, 114%; in the assay with A498 renal it was 94.2%. For the same molecule, the growth in the assay on CCRF-CEM leukemia is 135%; in the assay with MOLT-4 leukemia it was 124%; in the assay on SR leukemia it was 118%; with RPMI-8226 leukemia it was 121%; with OVCAR-8 ovarian, 98.2%; with OVCAR-5 ovarian, 102%. Besides, the growth in the assay with SK-OV-3 ovarian was 107%; with IGROV1 ovarian, 110%; in the assay with OVCAR-3 ovarian it was 113%; in the assay on HS 578T breast, 105%; in the assay on NCI/ADR-RES ovarian, 99.3%.

On to `O=C(O)CC1=CCCCC1`, for which the growth in the assay on EKVX NSCLC is 97.5%; in the assay on SN12C renal, 104%; in the assay with UO-31 renal it was 89.1%; with TK-10 renal, 108%; in the assay with ACHN renal it was 91.1%; in the assay on A498 renal, 74.8%. The growth with CCRF-CEM leukemia is 96.9%; in the assay with MOLT-4 leukemia it was 97.5%; in the assay on SR leukemia, 96.7%; in the assay with RPMI-8226 leukemia, 96.6%; with OVCAR-8 ovarian, 104%; in the assay on OVCAR-5 ovarian it was 98.5%. Also, the growth in the assay with OVCAR-4 ovarian is 100%; in the assay on SK-OV-3 ovarian, 117%; in the assay with IGROV1 ovarian, 96.1%; with OVCAR-3 ovarian, 101%; in the assay with HS 578T breast, 108%; with NCI/ADR-RES ovarian, 96.9%.

With `c1ccc(Nc2ccccn2)nc1`, the growth was 91.8% in the assay with EKVX NSCLC; 96.8% in the assay with SN12C renal; 96.7% in the assay with UO-31 renal; 99.4% in the assay on TK-10 renal; 96% with ACHN renal; 95% in the assay with CAKI-1 renal. The growth in the assay on A498 renal was 112%; in the assay on CCRF-CEM leukemia it was 90.9%; with MOLT-4 leukemia, 91.7%; in the assay with RPMI-8226 leukemia, 71.2%; in the assay on OVCAR-8 ovarian, 100%; with OVCAR-5 ovarian it was 102%. Further, the growth in the assay with OVCAR-4 ovarian was 100%; in the assay with IGROV1 ovarian, 114%; in the assay on OVCAR-3 ovarian it was 108%; in the assay with HS 578T breast, 113%; with NCI/ADR-RES ovarian, 112%.

On to `O=C1NCC2CCCC1C2` (centres undefined), for which the growth in the assay on EKVX NSCLC is 118%; in the assay on SN12C renal, 101%; with UO-31 renal, 92.7%; in the assay on TK-10 renal it was 101%; in the assay with ACHN renal, 111%; in the assay on A498 renal, 133%. In addition, the growth is 104% with CCRF-CEM leukemia; 103% in the assay on MOLT-4 leukemia; 110% in the assay on SR leukemia; 118% in the assay with RPMI-8226 leukemia; 99.3% in the assay on OVCAR-8 ovarian; 107% in the assay with OVCAR-5 ovarian. Also, the growth in the assay with OVCAR-4 ovarian was 103%; in the assay on SK-OV-3 ovarian it was 110%; in the assay on IGROV1 ovarian, 107%; in the assay with OVCAR-3 ovarian, 114%; with NCI/ADR-RES ovarian, 106%.

On to `CC(C)c1ccc(C(=O)OCCCl)cc1`, for which the growth was 102% in the assay on EKVX NSCLC; 99.3% in the assay on SN12C renal; 92.6% in the assay with UO-31 renal; 94.6% in the assay on TK-10 renal; 94.5% in the assay on ACHN renal; 383% in the assay on CAKI-1 renal. Moreover, the growth is 92.7% in the assay with A498 renal; 107% in the assay on CCRF-CEM leukemia; 100% in the assay with MOLT-4 leukemia; 106% in the assay with SR leukemia; 221% in the assay on RPMI-8226 leukemia; 94% with OVCAR-8 ovarian. Besides, the growth in the assay with OVCAR-5 ovarian was 96.5%; in the assay on OVCAR-4 ovarian it was 104%; in the assay on IGROV1 ovarian it was 109%; in the assay with OVCAR-3 ovarian it was 123%; with HS 578T breast, 94.7%; in the assay with NCI/ADR-RES ovarian it was 102%.

`COC1=C(OC)C(=O)C(SC/C=C(\C)CCCC(C)CCCC(C)CCCC(C)C)=CC1=O` (centres undefined): the growth in the assay on EKVX NSCLC is 27.6%; in the assay on SN12C renal it was 15.4%; with UO-31 renal it was -3.97% (active); in the assay with TK-10 renal, 56%; in the assay with ACHN renal, 20.6%; in the assay with CAKI-1 renal, 102%. For the same molecule, the growth with A498 renal is 16.8%; in the assay with MOLT-4 leukemia it was 10.4%; in the assay with OVCAR-8 ovarian, 18.7%; in the assay on OVCAR-5 ovarian, 25.7%; in the assay on OVCAR-4 ovarian, 27.9%; in the assay with SK-OV-3 ovarian, 45.4%. Besides, the growth is -9.75% (active) in the assay with IGROV1 ovarian, 13.6% in the assay with OVCAR-3 ovarian, 63.6% in the assay with HS 578T breast and 11.6% with NCI/ADR-RES ovarian.

`NS(=O)(=O)c1cc(=O)[nH]c(=O)[nH]1`: the growth with EKVX NSCLC is 112%; with SN12C renal it was 108%; in the assay with UO-31 renal, 100%; in the assay on TK-10 renal it was 113%; with ACHN renal, 104%; in the assay with A498 renal it was 190%. Also, the growth with CCRF-CEM leukemia was 103%; in the assay with MOLT-4 leukemia, 148%; with SR leukemia, 135%; in the assay with RPMI-8226 leukemia, 118%; in the assay with OVCAR-8 ovarian it was 114%; in the assay on OVCAR-5 ovarian, 112%. Further, the growth in the assay on OVCAR-4 ovarian was 110%; in the assay on SK-OV-3 ovarian it was 108%; with IGROV1 ovarian it was 121%; in the assay with OVCAR-3 ovarian, 116%; in the assay on HS 578T breast, 102%; in the assay on NCI/ADR-RES ovarian, 109%.

`C/C(Cc1ccccc1)=N\O`: the growth is 116% in the assay with EKVX NSCLC; 107% in the assay with SN12C renal; 102% in the assay with UO-31 renal; 103% in the assay with TK-10 renal; 106% in the assay with ACHN renal; 115% with CAKI-1 renal. Besides, the growth in the assay with A498 renal was 103%; in the assay with CCRF-CEM leukemia, -29.9% (active); with MOLT-4 leukemia, 5.17% (active); in the assay on SR leukemia it was 101%; in the assay with RPMI-8226 leukemia, 83.3%; with OVCAR-8 ovarian it was 107%. Besides, the growth in the assay with OVCAR-5 ovarian was 107%; with OVCAR-4 ovarian, 117%; with SK-OV-3 ovarian, 128%; with OVCAR-3 ovarian it was 105%; in the assay with NCI/ADR-RES ovarian it was 107%.

`COC1(OC)C2(Cl)C(Cl)=C(Cl)C1(Cl)C1COCC12` (centres undefined): the growth in the assay with EKVX NSCLC is 104%; in the assay on SN12C renal it was 99.2%; in the assay with UO-31 renal it was 91.6%; in the assay with TK-10 renal, 94.7%; with ACHN renal, 108%; in the assay on CAKI-1 renal it was 93.9%. Besides, the growth in the assay with A498 renal was 87.6%; with CCRF-CEM leukemia, 103%; in the assay with MOLT-4 leukemia, 102%; with SR leukemia, 89.9%; with RPMI-8226 leukemia, 106%; in the assay on OVCAR-8 ovarian, 93.9%. Besides, the growth with OVCAR-4 ovarian is 97.7%; with SK-OV-3 ovarian, 96%; with IGROV1 ovarian, 113%; with OVCAR-3 ovarian it was 110%; in the assay on HS 578T breast, 87.4%; in the assay with NCI/ADR-RES ovarian, 110%.
